In PubChem BioAssay AID2284168 (EPA ToxCast):
Activity calls are given as the source filed them. How the source made its calls: active means hit-call score of the fitted dose curve at least 0.9, where 1 is the maximum; inactive means score below 0.9.

molecular target: human Opioid Receptor delta (DOP) Agonism, OPRD1 (gene 4985) (UniProt P41143); assay: ERF_FR_GPCR_hOPRD1: Eurofins (ERF) G Protein-Coupled Receptor (GPCR) Radioligand Binding LeadHunter Assay for human Opioid Receptor delta (DOP) Agonism
Sequence (P41143 whole entry, looked up): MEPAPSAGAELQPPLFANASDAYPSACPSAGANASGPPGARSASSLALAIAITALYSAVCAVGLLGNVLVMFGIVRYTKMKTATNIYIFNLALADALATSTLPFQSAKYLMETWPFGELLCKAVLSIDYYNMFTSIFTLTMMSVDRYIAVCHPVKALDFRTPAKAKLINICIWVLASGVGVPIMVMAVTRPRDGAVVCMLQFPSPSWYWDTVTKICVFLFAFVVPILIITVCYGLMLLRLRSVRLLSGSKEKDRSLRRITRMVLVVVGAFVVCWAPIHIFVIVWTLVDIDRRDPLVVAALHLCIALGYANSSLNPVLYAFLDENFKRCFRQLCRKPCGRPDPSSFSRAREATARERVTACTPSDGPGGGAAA
Protocol: ERF_FR_GPCR_hOPRD1 is a biochemical, single-readout assay that uses extracted gene-proteins in a cell-free assay. Measurements were taken 1 hour after chemical dosing in a 96-well plate. See delta (DOP) Human Opioid GPCR Binding (Agonist Radioligand) Assay, Cerep.ERF_FR_GPCR_hOPRD1 is an assay component calculated from the ERF_FR_GPCR_hOPRD1 assay. It is designed to measure radioligand binding using a type of binding reporter as detected by scintillation counting with radiometry technology.Data from the assay component ERF_FR_GPCR_hOPRD1 was analyzed at the assay endpoint, ERF_FR_GPCR_hOPRD1, in the positive analysis fitting direction relative to DMSO as the negative control and baseline of activity. Using a type of binding reporter, gain-of-signal activity can be used to understand changes in binding as they relate to gene OPRD1. To generalize the intended target to other relatable targets, this assay endpoint is annotated to the gpcr intended target family, where the subfamily is opioid.
Human cells are incubated for 60 minutes at room temprature with [3H]DADLE ligand (0.5 nM) and DPDPE as control inhibitor. Test Sample Requirements: Minimum for 1) Screen: 60 ul of 10 mM stock -OR- 1 mg (pre-weighed) for 10 uM final testing. 2) Dose Response: 90 ul of 10 mM stock -OR- 1 mg (pre-weighed) for a top concentration at 10 uM.

For `O=C(/C=C/c1ccc(O)cc1)CC(=O)/C=C/c1ccc(O)cc1`, which AC50 is on record?
The AC50 was 1500 nM (active).
